LYPLA1 inh = LYPLA1 (human) inhibition in PME1 counter-screen; O75608; recombinant LYPLA1, FP-Rh probe fluorescence polarization; inhibition, % at 5.9 µM; 320,000 tested, 0.16% active;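 active = inhibition above the mean of all tested compounds plus 3 SD, set per campaign, cut at about 14% in these data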;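 also: inhibitors block serine hydrolase probe labeling of LYPLA1 so polarization falls; 0% = enzyme with DMSO and 100% = wells lacking LYPLA1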
GSTO1 counter = counter-screen for RBBP9 inhibitors: inhibitors of human GSTO1; P78417; 300,000 tested, 1.1% active; recombinant GSTO1, activity-based probe fluorescence polarization; inhibition, % at 5.96 µM;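 active = inhibition above the campaign mean inhibition plus 3 SD, cut at about 35% in these data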;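 also: 0% = GSTO1-1 with DMSO and 100% = wells lacking GSTO1-1 enzyme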
LYPLA2 inh = blocks human lysophospholipase 2, a PME1 counter-screen; O95372; recombinant LYPLA2, FP-Rh probe fluorescence polarization; inhibition, % at 5.9 µM; 320,000 tested, 0.38% active; AID 2177;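 active = inhibition above the screen-wide mean plus 3 SD, limit set per campaign, cut at about 26% in these data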;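 also: 0% = LYPLA2 with DMSO and 100% = wells lacking LYPLA2 enzyme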
PAD4 FP inh = blocks human protein arginine deiminase 4; 330,000 tested, 0.41% active; inhibition, % at 6.36 µM; recombinant PAD4, RCA probe fluorescence polarization; AID 485272; Q9UM07;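 active = percent inhibition above a cutoff equal to the mean of all tested compounds plus 3 SD, cut at about 15% in these data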;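 also: 0% = PAD4 with RCA probe and DMSO and 100% = probe without PAD4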
PME-1 inh = PME-1 (human) inhibition | recombinant PME-1, FP-Rh probe fluorescence polarization | 320,000 tested, 0.53% active | AID 2130 | inhibition, % at 5.9 µM;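 active = inhibition above the campaign mean of all compounds plus 3 SD, cut at about 26% in these data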;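 also: competitive labeling of PME-1 active site by serine hydrolase directed probe; 0% = PME-1 with DMSO and 100% = wells lacking PME-1 enzyme; inhibitors block probe labeling so polarization falls and inhibition rises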
Fam108B counter = blocks mouse Fam108B hydrolase in RBBP9 counter-screen; recombinant Fam108B, FP-Rh probe fluorescence polarization; inhibition, % at 9.51 µM; 300,000 tested, 0.33% active; AID 1947;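 active = inhibition above the screen mean inhibition plus 3 SD, computed separately per campaign, cut at about 18% in these data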;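 also: inhibitors lower polarization as less probe binds the enzyme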
PAD4 FP conf = PAD4 (human) inhibition, confirmed | inhibition, % at 6.36 µM | shares compounds with PAD4 FP inh | recombinant PAD4, RCA probe fluorescence polarization | 1,200 tested, 28% active;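 active = mean inhibition across replicates above the hit cutoff set by the earlier primary screen, cut at about 15% in these data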;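 also: inhibitors block active-site labeling by the probe so polarization falls; 0% = PAD4 with probe and DMSO and 100% = probe without PAD4 enzyme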
An asterisk follows results filed as active; x = not tested or not shown. An excerpt weighted towards active compounds, which were near 1.8% of everything screened.

SMILES	LYPLA1 inh	GSTO1 counter	LYPLA2 inh	PAD4 FP inh	PME-1 inh	Fam108B counter	PAD4 FP conf
COCCOC(=O)c1c(C)n(C)c2ccc(OC(=O)c3c(OC)cccc3OC)cc12	-5	-6	0	29*	-8	8	23*
CC(C)(C)c1ccc(C(=O)NCCOc2ccccc2)cc1	1	-2	7	18*	3	-1	3
O=[N+]([O-])c1ccc(Cl)c(S(=O)(=O)N2CCCCCC2)c1	0	27	1	3	-2	5	x
CCCn1c(CN2CCN(C(=O)OCC)CC2)nc2cc(NC(=O)CC)ccc21	-1	10	-4	15*	3	0	2
CC(C(Sc1ccccc1N)c1ccccc1)[N+](=O)[O-] (stereo not given)	3	-2	3	18*	8	-1	15*
CS(=O)(=O)c1ccc(N)c(SSc2cc(S(C)(=O)=O)ccc2N)c1	1	18	0	45*	2	3	52*
COc1cc(O)c2c(c1)OC(c1ccc(O)cc1)CC2=O (stereo not given)	1	4	9	0	12	0	x
O=c1[nH][nH]c(C(F)(F)F)c1C=Nc1ccccc1	2	7	1	-4	4	2	x
CCOc1cc(C=C(C#N)C#N)ccc1Oc1ccc([N+](=O)[O-])cn1	-4	-3	7	-1	-2	1	x
CCN(CC)S(=O)(=O)c1ccc(Cl)c(C(=O)Nc2cc(C)nn2-c2ccccc2C(F)(F)F)c1	-3	7	-1	18*	4	-3	-3
COc1ccc(C2C(C(=O)c3ccccc3)=C(C)Nc3nc4ccccc4n32)c(OC)c1 (stereo not given)	-1	5	0	-1	6	-3	x

From PubChem
